Results as given in PubChem BioAssay (EPA / NIEHS).
Active and inactive are the calls of the source. How the source made its calls: active means hit-call score of the fitted dose curve at least 0.9, where 1 is the maximum; inactive means score below 0.9.

What was measured:
Details in all cases: mRNA level, 48 h; actives raise or lower the signal
[1] = read-out: Early growth response protein 1 (EGR1) transcription factor, EGR1 (gene 1958); assay: LTEA_HepaRG_EGR1: Life Technologies and Expression Analysis (LTEA) Assay for Early growth response protein 1 (EGR1) transcription factor using HepaRG (AID 2283490)
Procedure, shortened: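 EGR1 transcript levels quantified by qRT-PCR (Fluidigm arrays) against three housekeeping genes after 48 h chemical exposure of HepaRG cells. Eight-point half-log series topping at 100 uM, 0.5% DMSO vehicle, analyzed for gain or loss.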

[2] = read-out: Ezrin (EZR), EZR (gene 7430); assay: LTEA_HepaRG_EZR: Life Technologies and Expression Analysis (LTEA) Assay for Ezrin (EZR) using HepaRG (AID 2283491)
Procedure, shortened: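 Read-out is EZR transcript level by qRT-PCR, normalized to three housekeeping genes and fitted bidirectionally against the DMSO control. Human HepaRG cells received test chemicals for 48 h at eight half-log concentrations up to 100 uM in 0.5% DMSO.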

[3] = read-out: Cytochrome P450 3A7 (Homo sapiens) (UniProt P24462); assay: LTEA_HepaRG_CYP3A7: Life Technologies and Expression Analysis (LTEA) Assay for CYP3A7 using HepaRG (AID 2283492)
Procedure, shortened: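 CYP3A7 transcript measured by qRT-PCR (ACTB, GAPDH, POLR2A normalization) after 48 h chemical exposure of HepaRG cells in duplicate. Eight half-log concentrations, maximum 100 uM, 0.5% DMSO vehicle; bidirectional curve fitting against DMSO baseline.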

[4] = read-out: Fatty Acid-Binding Protein 1 (FABP1), FABP1 (gene 2168); assay: LTEA_HepaRG_FABP1: Life Technologies and Expression Analysis (LTEA) Assay for Fatty Acid-Binding Protein 1 (FABP1) using HepaRG (AID 2283494)
Procedure, shortened: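 FABP1 expression by TaqMan qRT-PCR, normalised to three housekeeping genes, in HepaRG cells after 48 h chemical treatment. Eight-point half-log series topping at 100 uM in 0.5% DMSO, duplicates; gain or loss fitted relative to vehicle.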

[5] = read-out: Cytochrome P450 7A1 (Homo sapiens) (UniProt P22680); assay: LTEA_HepaRG_CYP7A1: Life Technologies and Expression Analysis (LTEA) Assay for Cytochrome P450 7A1 (CYP7A1) using HepaRG (AID 2283496)
Procedure, shortened: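 Using 0.5% DMSO as vehicle and baseline, chemicals were tested in duplicate over an 8-point range from 100 uM on HepaRG cells for 48 h; qRT-PCR signals were normalised to ACTB, GAPDH and POLR2A.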

[6] = read-out: Glutamate-cysteine ligase catalytic (GCLC), GCLC (gene 2729); assay: LTEA_HepaRG_GCLC: Life Technologies and Expression Analysis (LTEA) Assay for Glutamate-cysteine ligase catalytic (GCLC) using HepaRG (AID 2283498)
Procedure, shortened: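 Expression by TaqMan qRT-PCR, normalized to three housekeeping genes (ACTB, GAPDH, POLR2A), with up- or down-regulation fitted against DMSO. HepaRG cells dosed in duplicate for 48 h with 8 half-log concentrations up to 100 uM, vehicle 0.5% DMSO.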

[7] = read-out: growth arrest and DNA damage 45 (GADD45G), GADD45G (gene 10912); assay: LTEA_HepaRG_GADD45G: Life Technologies and Expression Analysis (LTEA) Assay for growth arrest and DNA damage 45 (GADD45G) using HepaRG (AID 2283499)
Procedure, shortened: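 GADD45G transcript level by qRT-PCR (housekeeping-normalized: ACTB, GAPDH, POLR2A) after 48 h chemical treatment of a single HepaRG lot in serum-free induction medium; eight-point half-log series up to 100 uM in 0.5% DMSO, duplicates, up- or down-regulation scored.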

[8] = read-out: Glutamate-cysteine ligase regulatory (GCLM), GCLM (gene 2730); assay: LTEA_HepaRG_GCLM: Life Technologies and Expression Analysis (LTEA) Assay for Glutamate-cysteine ligase regulatory (GCLM) using HepaRG (AID 2283500)
Procedure, shortened: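 HepaRG, 48 h dosing, 100 uM top, half-log x8, 0.5% DMSO vehicle. Readout: GCLM mRNA by TaqMan qRT-PCR, housekeeping-normalized (ACTB/GAPDH/POLR2A). Curves fit bidirectionally vs DMSO baseline.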

[9] = read-out: Glutathione S-transferase M3 (GSTM3), GSTM3 (gene 2947); assay: LTEA_HepaRG_GSTM3: Life Technologies and Expression Analysis (LTEA) Assay for Glutathione S-transferase M3 (GSTM3) using HepaRG (AID 2283501)
Procedure, shortened: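 GSTM3 transcript levels came from Fluidigm TaqMan qRT-PCR normalized to three housekeeping genes, fitted in both directions against DMSO. HepaRG cultures received chemicals for 48 h in serum-free induction medium (0.5% DMSO), 8 half-log concentrations up to 100 uM, duplicate.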

[10] = read-out: Heat shock 70 kDa protein 1 (HSPA1A), gene 3303; assay: LTEA_HepaRG_HSPA1A: Life Technologies and Expression Analysis (LTEA) Assay for Heat shock 70 kDa protein 1 (HSPA1A) using HepaRG (AID 2283502)
Procedure, shortened: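 HepaRG, 48 h exposure, 8-pt half-log CRC from 100 uM in 0.5% DMSO, duplicates. Readout: TaqMan qRT-PCR of HSPA1A mRNA, housekeeping-normalized (ACTB/GAPDH/POLR2A). Bidirectional fit vs 0.5% DMSO baseline.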

HGF (gene 3082) = assay: LTEA_HepaRG_HGF: Life Technologies and Expression Analysis (LTEA) Assay for Hepatocyte Growth Facto (HGF) using HepaRG (AID 2283505)
Procedure, shortened: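 HGF transcript was quantified by TaqMan qRT-PCR against three housekeeping genes after 48 h treatment of HepaRG cells. Exposure ran in duplicate over eight half-log steps topping at 100 uM in 0.5% DMSO vehicle.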

[11] = read-out: Insulin Like Growth Factor 1 (IGF1), IGF1 (gene 3479); assay: LTEA_HepaRG_IGF1: Life Technologies and Expression Analysis (LTEA) Assay for Insulin Like Growth Factor 1 (IGF1) using HepaRG (AID 2283506)
Procedure, shortened: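 qRT-PCR readout of IGF1 mRNA, normalized to three housekeeping genes, after 48 h chemical exposure of HepaRG cells. Concentrations: 8-point half-log series, top 100 uM, 0.5% DMSO vehicle. Gain or loss fitted against DMSO baseline.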

[12] = read-out: Insulin-like growth factor-binding protein 1 (IGFBP1), IGFBP1 (gene 3484); assay: LTEA_HepaRG_IGFBP1: Life Technologies and Expression Analysis (LTEA) Assay for Insulin-like growth factor-binding protein 1 (IGFBP1) using HepaRG (AID 2283508)
Procedure, shortened: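 Read-out is qRT-PCR transcript level normalized to three housekeeping genes, fitted in both directions against 0.5% DMSO. Differentiated HepaRG cells received eight half-log concentrations (top 100 uM) in duplicate for 48 h in serum-free induction medium.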

[13] = read-out: Interleukin 6 Receptor (IL6R), IL6R (gene 3570); assay: LTEA_HepaRG_IL6R: Life Technologies and Expression Analysis (LTEA) Assay for Interleukin 6 Receptor (IL6R) using HepaRG (AID 2283510)
Procedure, shortened: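 HepaRG, 48 h exposure, 8-pt half-log series, top 100 uM, 0.5% DMSO vehicle, duplicates. Read-out: TaqMan qRT-PCR of IL6R transcript, housekeeping-gene normalized. Gain or loss fitted relative to DMSO baseline.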

CYP3A5 (gene 1577) = assay: LTEA_HepaRG_CYP3A5: Life Technologies and Expression Analysis (LTEA) Assay for CYP3A5 using HepaRG (AID 2283493)
Procedure, shortened: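 qRT-PCR read-out: CYP3A5 transcript in HepaRG lysates, housekeeping-normalized (ACTB/GAPDH/POLR2A), fitted bidirectionally against 0.5% DMSO baseline. Exposure 48 h, eight half-log concentrations up to 100 uM, duplicates.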

[14] = read-out: 3-Hydroxy-3-Methylglutaryl-CoA Synthase 2 (HMGCS2), HMGCS2 (gene 3158); assay: LTEA_HepaRG_HMGCS2: Life Technologies and Expression Analysis (LTEA) Assay for 3-Hydroxy-3-Methylglutaryl-CoA Synthase 2 (HMGCS2) using HepaRG (AID 2283504)
Procedure, shortened: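 Readout is HMGCS2 transcript by qRT-PCR, housekeeping-normalised (ACTB/GAPDH/POLR2A) and fitted bidirectionally against 0.5% DMSO. Differentiated HepaRG cells received chemicals 48 h, duplicate wells, eight half-log concentrations topping at 100 uM.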

Measured: AC50

Sequence of Cytochrome P450 3A7 (Homo sapiens) (P24462 whole entry, looked up): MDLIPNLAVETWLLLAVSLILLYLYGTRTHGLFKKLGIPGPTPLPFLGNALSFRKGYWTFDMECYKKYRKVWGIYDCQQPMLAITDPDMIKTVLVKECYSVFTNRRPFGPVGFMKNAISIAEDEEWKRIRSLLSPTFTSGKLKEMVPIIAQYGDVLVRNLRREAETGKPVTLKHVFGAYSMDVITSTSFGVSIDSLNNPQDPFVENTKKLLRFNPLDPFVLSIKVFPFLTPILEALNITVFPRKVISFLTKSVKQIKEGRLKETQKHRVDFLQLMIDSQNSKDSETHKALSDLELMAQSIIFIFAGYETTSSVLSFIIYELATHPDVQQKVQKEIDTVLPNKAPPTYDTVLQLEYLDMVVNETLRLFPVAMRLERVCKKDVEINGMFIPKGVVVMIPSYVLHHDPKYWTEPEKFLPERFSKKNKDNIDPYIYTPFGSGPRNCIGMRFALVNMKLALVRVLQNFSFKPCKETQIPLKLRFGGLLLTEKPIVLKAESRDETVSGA

O=P(Oc1ccccc1)(Oc1ccccc1)Oc1ccccc1
active: [3] 12.6 µM | [6] 74.9 µM | [7] 50 µM | [8] 50 µM | [11] 4.15 µM | [12] 37.8 µM
not listed: CYP3A5 (gene 1577) | [14]
inactive: all other assays above

CCC(C)(C)c1ccc(O)cc1
inactive: all assays above

CCNc1nc(Cl)nc(NC(C)(C)C)n1
active: [4] 28.7 µM | [11] 13.1 µM
inactive: all other assays above

ClC(Cl)c1ccccc1
inactive: all assays above

OCC1CO1 (stereo not given)
inactive: all assays above

c1nc[nH]n1
active: [1] 0.109 µM | [9] 12.6 µM
inactive: all other assays above

CC(C)(C)c1ccc(O)cc1
not listed: [3] | [5] | HGF (gene 3082) | CYP3A5 (gene 1577)
inactive: all other assays above

Nc1cc2c3c(c1)C(c1ccccc1)=N[C@@H](NC(=O)c1cccnc1)C(=O)N3CC2
active: [3] 5.11 µM | [4] 50 µM | [11] 11.8 µM
inactive: all other assays above

CCCCN(CCCC)N=O
inactive: all assays above

CCN(CC)c1ccccc1
inactive: all assays above

CCOc1ccc(C(C)(C)COCc2cccc(Oc3ccccc3)c2)cc1
active: [3] 1.64 µM | [5] 26.8 µM | [11] 12.4 µM
inactive: all other assays above
